Inconclusive results are not listed. Active and inactive are the calls of the source. The call rests on the fitted dose curve; in most records, active means well fitted curve in the direction sought with a large enough effect in the repeat runs; inconclusive means weak or mixed curves; inactive means no such curve, though single readings can be large; an effect the other way counts as inactive or inconclusive.
Key:
[1] = qHTS RealTime-Glo MT Cell Viability Assay in HepG2 cells - 40 hour (AID 1224870); details: RealTime-Glo luminescence; series mostly up to 76.8 µM; further: nearly all actives have a fitted effect of over 50% in size
How it was run: (§1)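 Real-time viability: cells seeded at 600 per well together with NanoLuc and cell-permeant prosubstrate, compounds added after 5 h incubation. Luminescence tracked at 0, 8, 16, 24, 32 and 40 h of exposure.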

[2] = A CellTox Green Cytotoxicity Assay to monitor cytotoxicity in HEK293 cells - 40 hour (AID 1224871); details: CellTox Green fluorescence; series mostly up to 35.3 µM; further: nearly all actives have a fitted effect of over 45% in size
How it was run: (§2)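 Nonlytic real-time cytotoxicity: HEK293 + CellTox Green reagent plated, 5 h preincubation, pintool compound addition (23 nL in DMSO), 37 C for 40 h, fluorescence measured at successive time points.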

[3] = qHTS RealTime-Glo MT Cell Viability Assay in HEK293 cells - 16 hour (AID 1224872); details: RealTime-Glo luminescence; series mostly up to 76.8 µM; further: top concentration of the series differs between compounds; nearly all actives have a fitted effect of over 50% in size
How it was run: (§3)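 Homogeneous bioluminescent viability format in HEK293 cells (600 cells/well). Following 5 h at 37 C/5% CO2, 23 nL compound was pintooled; the signal was measured repeatedly during 40 h incubation.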

[4] = qHTS RealTime-Glo MT Cell Viability Assay in HepG2 cells - 8 hour (AID 1224873); details: RealTime-Glo luminescence; series mostly up to 76.8 µM; further: nearly all actives have a fitted effect of over 55% in size
How it was run: as §1

[5] = qHTS RealTime-Glo MT Cell Viability Assay in HEK293 cells - 40 hour (AID 1224874); details: RealTime-Glo luminescence; max response: stronger effect = lower value; further: nearly all actives have a fitted effect of over 50% in size
How it was run: (§4)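 Cells were seeded together with NanoLuc luciferase and a prosubstrate that viable cells reduce to a luciferase substrate. After a 5 h incubation at 37 C/5% CO2, compounds were added and luminescence was measured repeatedly during 40 h of treatment.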

[6] = A CellTox Green Cytotoxicity Assay to monitor cytotoxicity in HEK293 cells - 24 hour (AID 1224875); details: CellTox Green fluorescence; series mostly up to 76.8 µM; further: nearly all actives have a fitted effect of over 45% in size
How it was run: as §2

[7] = A CellTox Green Cytotoxicity Assay to monitor cytotoxicity in HepG2 cells - 16 hour (AID 1224876); details: CellTox Green fluorescence; series mostly up to 76.8 µM; further: nearly all actives have a fitted effect of over 45% in size
How it was run: (§5)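 Read-out is fluorescence of a cyanine dye excluded from live cells that stains DNA of dead HepG2 cells, with signal proportional to cytotoxicity. Plates were read at 0, 8, 16, 24, 32 and 40 h after compound addition.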

[8] = qHTS RealTime-Glo MT Cell Viability Assay in HepG2 cells - 32 hour (AID 1224877); details: RealTime-Glo luminescence; series mostly up to 76.8 µM; further: nearly all actives have a fitted effect of over 55% in size
How it was run: (§6)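 Cell number in HepG2 cultures estimated from NanoLuc luminescence generated by metabolic reduction of a prosubstrate by living cells. The homogeneous, nonlytic format allowed repeated reads at 0, 8, 16, 24, 32 and 40 h of compound exposure.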

[9] = A CellTox Green Cytotoxicity Assay to monitor cytotoxicity in HepG2 cells - 24 hour (AID 1224878); details: CellTox Green fluorescence; series mostly up to 76.8 µM; further: nearly all actives have a fitted effect of over 45% in size
How it was run: as §5

[10] = A CellTox Green Cytotoxicity Assay to monitor cytotoxicity in HepG2 cells - 40 hour (AID 1224879); details: CellTox Green fluorescence; series mostly up to 76.8 µM; further: nearly all actives have a fitted effect of over 40% in size
How it was run: as §5

[11] = qHTS RealTime-Glo MT Cell Viability Assay in HEK293 cells - 0 hour (AID 1224880); details: RealTime-Glo luminescence; series mostly up to 76.8 µM
How it was run: as §4

[12] = A CellTox Green Cytotoxicity Assay to monitor cytotoxicity in HEK293 cells - 32 hour (AID 1224881); details: CellTox Green fluorescence; series mostly up to 35.3 µM; further: nearly all actives have a fitted effect of over 40% in size
How it was run: as §2

[13] = A CellTox Green Cytotoxicity Assay to monitor cytotoxicity in HepG2 cells - 0 hour (AID 1224882); details: CellTox Green fluorescence; series mostly up to 76.8 µM; further: nearly all actives have a fitted effect of over 35% in size
How it was run: as §5

[14] = A CellTox Green Cytotoxicity Assay to monitor cytotoxicity in HepG2 cells - 32 hour (AID 1224883); details: CellTox Green fluorescence; series mostly up to 76.8 µM; further: nearly all actives have a fitted effect of over 50% in size
How it was run: as §5

[15] = A CellTox Green Cytotoxicity Assay to monitor cytotoxicity in HEK293 cells - 8 hour (AID 1224884); details: CellTox Green fluorescence; series mostly up to 76.8 µM; further: nearly all actives have a fitted effect of over 35% in size
How it was run: as §2

[16] = qHTS RealTime-Glo MT Cell Viability Assay in HepG2 cells - 16 hour (AID 1224885); details: RealTime-Glo luminescence; series mostly up to 76.8 µM; further: nearly all actives have a fitted effect of over 50% in size
How it was run: as §6

[17] = qHTS RealTime-Glo MT Cell Viability Assay in HEK293 cells - 24 hour (AID 1224886); details: RealTime-Glo luminescence; series mostly up to 76.8 µM
How it was run: as §3

[18] = qHTS RealTime-Glo MT Cell Viability Assay in HEK293 cells - 8 hour (AID 1224887); details: RealTime-Glo luminescence; series mostly up to 76.8 µM
How it was run: as §4

[19] = qHTS RealTime-Glo MT Cell Viability Assay in HepG2 cells - 0 hour (AID 1224889); details: RealTime-Glo luminescence; series mostly up to 76.8 µM; further: nearly all actives have a fitted effect of over 50% in size
How it was run: as §6

[20] = A CellTox Green Cytotoxicity Assay to monitor cytotoxicity in HEK293 cells - 16 hour (AID 1224888); details: CellTox Green fluorescence; series mostly up to 76.8 µM; further: nearly all actives have a fitted effect of over 35% in size
How it was run: as §2
On the % scale 0 is the no-effect control and ±100 the full control effect.

O=C1CCCC(=O)C1
inactive: Potency [1] | Potency [2] | Potency [3] | Potency [4] | max response [5] 1.44% | Potency [6] | Potency [7] | Potency [8] | Potency [9] | Potency [10] | Potency [11] | Potency [12] | Potency [13] | Potency [14] | Potency [15] | Potency [16] | Potency [17] | Potency [18] | Potency [19]

N=C(N)c1ccccc1
inactive: Potency [1] | Potency [2] | Potency [3] | Potency [4] | max response [5] -0.53% | Potency [6] | Potency [7] | Potency [8] | Potency [9] | Potency [10] | Potency [11] | Potency [12] | Potency [13] | Potency [14] | Potency [15] | Potency [16] | Potency [17] | Potency [18] | Potency [20] | Potency [19]

CN(C)CCCNCCCN(C)C
inactive: Potency [1] | Potency [2] | Potency [3] | Potency [4] | max response [5] 5.75% | Potency [6] | Potency [7] | Potency [8] | Potency [9] | Potency [10] | Potency [11] | Potency [12] | Potency [15] | Potency [16] | Potency [17] | Potency [18] | Potency [19]

CCc1nccnc1CC
inactive: activity change, negative = cytotoxic [1] -2.15% [at 15.8 µM] | Potency [2] | activity change, negative = cytotoxicity [3] 5.29% [at 15.8 µM] | viability change, negative = cytotoxic [4] 1.16% [at 15.8 µM] | max response [5] 3.61% | activity change [6] -5.25% [at 15.8 µM, stronger effect = higher value] | cytotoxicity increase [7] 1.53% [at 15.8 µM] | activity change, negative = cytotoxic [8] -1.59% [at 15.8 µM] | cytotoxicity [9] 0.289% [at 15.8 µM] | cytotoxicity increase [10] 0.942% [at 15.8 µM] | activity change, negative = cytotoxicity [11] -3.54% [at 15.8 µM] | Potency [12] | cytotoxicity [13] -0.271% [at 15.8 µM] | cytotoxicity increase [14] 4.25% [at 15.8 µM] | cytotoxicity increase [15] -4.27% [at 15.8 µM] | activity change, negative = cytotoxic [16] -1.18% [at 15.8 µM] | activity change, negative = cytotoxicity [17] 6.29% [at 15.8 µM] | activity change, negative = cytotoxicity [18] -0.69% [at 15.8 µM] | activity change, negative = cytotoxicity [19] -0.513% [at 15.8 µM]

CCN1CCC[C@H]1CNC(=O)c1c(O)c(Cl)cc(Cl)c1OC
inactive: Potency [1] | Potency [2] | Potency [3] | Potency [4] | max response [5] -0.593% | Potency [6] | Potency [7] | Potency [8] | Potency [9] | Potency [10] | Potency [11] | Potency [12] | Potency [14] | Potency [15] | Potency [16] | Potency [17] | Potency [18] | Potency [19]

Cc1[nH]c(=O)c(C#N)cc1-c1ccc2nccn2c1
inactive: Potency [1] | Potency [2] | Potency [3] | Potency [4] | max response [5] 5.99% | Potency [6] | Potency [7] | Potency [8] | Potency [9] | Potency [10] | Potency [11] | Potency [12] | Potency [14] | Potency [15] | Potency [16] | Potency [17] | Potency [18] | Potency [20] | Potency [19]

CCSC(=O)N(CC(C)C)CC(C)C
inactive: Potency [1] | Potency [2] | Potency [3] | Potency [4] | max response [5] 5.8% | Potency [6] | Potency [7] | Potency [8] | Potency [9] | Potency [10] | Potency [11] | Potency [12] | Potency [13] | Potency [14] | Potency [15] | Potency [16] | Potency [17] | Potency [18] | Potency [20] | Potency [19]

C=CCCCCCCCCC=O
inactive: Potency [1] | Potency [2] | Potency [3] | Potency [4] | max response [5] -1.95% | Potency [6] | Potency [7] | Potency [8] | Potency [9] | Potency [10] | Potency [11] | Potency [12] | Potency [14] | Potency [15] | Potency [16] | Potency [17] | Potency [18] | Potency [20] | Potency [19]

CO/N=C(/C(=O)N[C@@H]1C(=O)N2C(C(=O)OCOC(=O)C(C)(C)C)=C(C)CS[C@H]12)c1csc(N)n1
inactive: Potency [1] | Potency [2] | Potency [3] | Potency [4] | max response [5] 3.21% | Potency [6] | Potency [7] | Potency [8] | Potency [9] | Potency [10] | Potency [11] | Potency [12] | Potency [13] | Potency [14] | Potency [15] | Potency [16] | Potency [17] | Potency [18] | Potency [20] | Potency [19]

CCc1cccc2c(CCO)c[nH]c12
inactive: Potency [1] | Potency [2] | Potency [3] | Potency [4] | max response [5] 0.292% | Potency [6] | Potency [7] | Potency [8] | Potency [9] | Potency [10] | Potency [11] | Potency [12] | Potency [13] | Potency [14] | Potency [15] | Potency [16] | Potency [17] | Potency [18] | Potency [20] | Potency [19]

COc1c(N2C[C@@H]3CCCN[C@@H]3C2)c(F)cc2c(=O)c(C(=O)O)cn(C3CC3)c12
inactive: Potency [1] | Potency [2] | Potency [3] | Potency [4] | max response [5] -3.41% | Potency [6] | Potency [7] | Potency [8] | Potency [9] | Potency [10] | Potency [11] | Potency [12] | Potency [13] | Potency [14] | Potency [15] | Potency [16] | Potency [17] | Potency [18] | Potency [20] | Potency [19]

Cn1cc(S(C)=O)c(=O)c2ccc(F)cc21 (stereo not drawn)
inactive: Potency [1] | Potency [2] | Potency [3] | Potency [4] | max response [5] -13.8% | Potency [6] | Potency [7] | Potency [8] | Potency [9] | Potency [10] | Potency [11] | Potency [12] | Potency [14] | Potency [15] | Potency [16] | Potency [17] | Potency [18] | Potency [20] | Potency [19]

CC(C)NCC(O)c1ccc(NS(C)(=O)=O)cc1 (stereo not drawn)
inactive: Potency [1] | Potency [2] | Potency [3] | Potency [4] | max response [5] 4.96% | Potency [6] | Potency [7] | Potency [8] | Potency [9] | Potency [10] | Potency [11] | Potency [12] | Potency [15] | Potency [16] | Potency [17] | Potency [18] | Potency [20] | Potency [19]

— PubChem BioAssay (Tox21)
